High-throughput results (PubChem BioAssay)
Sampled rows, rich in hits. Any-hit rate of the full collection: about 1.8%.
MazF activator = MazEF (E. coli) toxin RNase activation | AID 504720 | activation, % at 20 µM | 0.32% of 350,000 active | FAM/BHQ RNA-DNA oligo cleavage fluorescence, 5 h; in the data active means activation above about 50%
Target sequence (P0AE70 whole entry, looked up): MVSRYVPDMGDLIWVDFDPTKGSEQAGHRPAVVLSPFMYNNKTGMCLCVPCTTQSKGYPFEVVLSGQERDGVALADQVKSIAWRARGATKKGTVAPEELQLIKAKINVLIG
PrPC surface inh = reduces human prion protein on the cell surface; P04156; AID 720596; inhibition, % at 13.8 µM; cell surface PrPC, TR-FRET read-out; 0.43% of 370,000 active; in the data active means inhibition above about 24%; further: 0% = median of the test wells and 100% = reference compound wells
PfHsp40 rescue = compounds rescuing yeast from Plasmodium falciparum HSP40 toxicity; S. cerevisiae expressing PfHsp40, growth rescue, ATP luminescence; growth rescue, % at 12.5 µM; 0.68% of 340,000 active; AID 504582; in the data active means growth rescue above about 28%, passing the limit was not always enough;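 further: yeast W303a lacking pdr1 and pdr3 grown in galactose medium; growth measured after three days at 30 °C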
PriA SSB inh = blocks PriA binding to SSB C-terminal tail; inhibition, % at 33 µM; 0.6% of 430,000 active; AID 1272365; AlphaScreen SSBct-PriA binding, biotinylated peptide; in the data active means inhibition mostly above about 37%, no sharp cut-off; inactive means mostly below about 20%;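 further: plate controls were negative control peptide for no effect and reference peptide for full effect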
PrP UTR inh = inhibition of PrP 5' UTR reporter expression | cell-based PrP 5' UTR mRNA reporter, plate reader | inhibition, % (concentration not given with the values) | 0.35% of 340,000 active | AID 488862; in the data active means inhibition above about 52%; further: 0 = median of the neutral control wells
* marks the source's active call; other numbers are inactive results; / = no result given; + = active, no number; ! = a repeat was not active.

SMILES | MazF activator | PrPC surface inh | PfHsp40 rescue | PriA SSB inh | PrP UTR inh
O=C(O)c1c(-c2ccccc2)oc2ccc(O)cc12 | -6.8 | -6.4 | 1.1 | -5.1 | -13.8
CC(=O)c1cccc(NC(=O)CSc2cccc3cccnc23)c1 | / | / | / | 116.0* | /
Cc1ccc(S(=O)(=O)N(C)c2c(C)ccc(S(=O)(=O)N3CCN(C=O)CC3)c2C)cc1 | -0.7 | 1.5 | 0.8 | 8.1 | -18.0
CC[N+]1(CC(O)COC2CC(C)CC(C)(C)C2)CCOCC1 (centres undefined) | -14.1 | 5.0 | -1.1 | -10.6 | -22.3
CCN(CC)c1ccc(NC(=S)NC(=O)C2CCC2)cc1 | -2.4 | -0.2 | 0.8 | 55.2* | -33.2
C=CCC[C@H](Cc1ccc(F)cc1)C(=O)OC[C@@H](Cc1c[nH]c2ccccc12)NC(=O)[C@@H](CC=C)CC(=O)NCCO | 9.2 | 0.5 | 57.4* | 5.4 | 1.4
Cc1cc(O)c(C(C)C)cc1NC(=O)Nc1ccc([N+](=O)[O-])cc1 | 0.8 | 2.6 | 0.6 | 4.3 | 23.3
O=[N+]([O-])c1ccc(N2CCN(CCO)CC2)c2ncccc12 | 4.8 | -61.9 | -0.9 | 3.1 | -33.3
CCOc1ccc2c(c1)nc(SCC(=O)c1ccc(Br)s1)n2C | 7.5 | 7.5 | -0.3 | 11.7 | -16.5
CC(C)(C)NC(=O)C1Cc2ccccc2CN1C(=O)Nc1cccc(Cl)c1 (centres undefined) | 113.5* | 5.6 | -0.5 | -21.4 | -1.7
Cc1ccc(C)c(C(=O)CSc2cccc3cccnc23)c1 | / | / | / | 107.5* | /
CN(C)Cc1c(C(C)(C)O)[nH]c2ccccc12 | / | -2.0 | / | / | /
COc1ccc(NC(=O)C(=O)NCC2CCCN2S(=O)(=O)c2ccc(C)cc2)cc1 (centres undefined) | / | 14.0 | 1.3 | 7.1 | 77.6*
Cc1cc(C)cc(NC(=O)N2C3CCCC2CC(NC(=O)C2CC2)C3)c1 (centres undefined) | 0.3 | 3.7 | -0.8 | 4.6 | -7.7
CCOC(=O)C1=Nc2cccc3c(O)ccc1c23 | / | -31.2 | / | / | /
COc1ccc(C(=O)Nc2nnc(S(=O)(=O)N3CCCCCC3)s2)cc1OC | -7.0 | 5.5 | -1.5 | 82.3* | -0.3
O=C(CNC(=O)c1cccc(Cl)c1)Nc1ccc(Br)cc1C(=O)c1ccccc1 | 0.4 | 3.5 | 35.6* | 1.2 | -25.0
CSCCC(NC(N)=O)C(=O)NCc1ccc(Cl)cc1 (centres undefined) | -0.8 | 2.5 | 80.4* | -5.5 | -22.7
Cc1ccc(-c2nc3ccc(Cl)cc3c(=O)n2O)cc1 | 2.7 | -1.7 | 355.0* | -4.9 | -5.5
Oc1c(Br)cc(/C=N/Nc2nncc3ccccc23)cc1Br | 9.1 | / | / | / | /
COc1ccc2ccccc2c1-c1sc(Nc2ccccc2)n[n+]1-c1ccc(F)cc1 | 5.9 | 0.3 | 1.3 | 38.9* | -8.2
O=C(Cc1ccsc1)NNC(=O)c1ccccc1O | 6.0 | -1.8 | 171.3* | -0.1 | -5.3
CCOC(=O)NCc1ccc(S(=O)(=O)Nc2c(C)cccc2C)cc1 | 8.1 | -3.4 | -1.1 | -11.7 | -12.0
O=C(Nc1cccc(Cl)c1)ON=C1c2ccccc2-c2ccccc21 | 1.3 | -0.6 | 36.6* | -4.6 | -33.6
CCCc1ccc(-c2cc(C(=O)NN3CCOCC3)c3ccccc3n2)cc1 | 5.9 | 15.2 | 0.3 | -31.8 | -27.6
SMILES | MazF activator | PrPC surface inh | PfHsp40 rescue | PriA SSB inh | PrP UTR inh
C=C1C(=O)O[C@H]2C[C@@H](C)[C@@H]3C=CC(=O)[C@@]3(C)C[C@H]12 | 7.4 | 26.1* | / | -24.4 | /
CS(=O)(=O)N(CCC(=O)O)Cc1ccccc1 | 2.4 | -5.4 | 76.7* | -27.1 | -9.1
C[C@H]1c2cccc(O)c2C(O)=C2C(=O)[C@]3(O)C(O)=C(C(N)=O)C(=O)[C@@H](N(C)C)C3[C@@H](O)C21 (some centres undefined) | 7.3 | 3.7 | 0.0 | / | -14.0
O=C(/C=C/c1ccc(Cl)cc1)N1CCN(c2c(Cl)cccc2[N+](=O)[O-])CC1 | -2.2 | 6.0 | 3.4 | 29.8 | -18.4
O=C(Nc1ccc(Cl)c(C(F)(F)F)c1)NC1CC2CCCC(C1)N2Cc1ccccc1 (centres undefined) | 158.6* | -22.3 | / | 5.3 | /
CN(C)CCN(C(=O)c1ccc(C(=O)c2ccccc2)cc1)c1nc2cc3c(cc2s1)OCCO3 | -0.8 | -4.2 | -0.6 | 48.5* | -31.7
COCC1CCCCC1OS(N)(=O)=O (centres undefined) | 4.1 | 1.9 | 0.5 | 5.9 | -6.1
O=C(COC(=O)c1ccc([N+](=O)[O-])s1)NCc1ccccc1 | -6.0 | -5.0 | -0.7 | -6.3 | -10.6
Cc1cc(/C=C2\SC(=S)NC2=O)c(C)n1-c1cccc(O)c1 | -16.3 | -2.6 | 239.6* | 2.2 | -45.6
Nc1ccc(/C=C/c2ccccc2)cc1 | / | / | / | 40.0* | /
O=[N+]([O-])c1nn(-c2ccc3c(c2)OCCO3)n(O)c1=NC1CCCCCC1 | -6.3 | 3.0 | 4.9 | 54.6* | /
COc1cc([N+](=O)[O-])ccc1NC(=O)CSc1cccc2cccnc12 | / | / | / | -11.0 | /
Cc1ccc(N=Cc2ccc(O)cc2O)cc1F | 194.3* | 9.3 | -0.9 | -6.0 | -7.8
CCOc1ccc(NC(=O)CSc2ccc(-c3ccccn3)nn2)cc1 | -12.8 | 4.8 | 22.2 | 16.2 | -27.8
Cc1ccc(NC(=S)NCCc2c[nH]c3ccccc23)c(C)c1 | 1.5 | 7.1 | 0.5 | 21.4 | 4.2
Cc1ccc(S(=O)(=O)N2[C@@H](c3ccccc3)C(C(=O)O)=CC[C@H]2c2ccc(C(C)C)cc2)cc1 | -6.4 | 5.4 | 133.0* | 8.5 | -22.9
COc1ccc(C(=O)NNC2=Nc3cccc4cccc2c34)cc1 | 50.0* | 1.5 | 1.3 | 8.5 | -15.1
COc1ccc(N(C)S(=O)(=O)c2cccc(C(=O)Nc3nc(C)c(C(C)=O)s3)c2)cc1 | -1.1 | 1.4 | 1.1 | -0.8 | /
Cc1ccccc1CNC(=O)C(=O)NCC1OCCCN1S(=O)(=O)c1ccc(F)cc1C (centres undefined) | -0.8 | 10.1 | 0.2 | -4.1 | -32.3
O=C(C1CCCC1)N1CCc2ccc(NS(=O)(=O)c3ccc(Cl)s3)cc21 | / | / | / | 7.0 | /
CCCN1CCCc2cc(CCNS(=O)(=O)c3ccc(Br)cc3)ccc21 | / | / | / | 52.0* | /
COCCn1cc(NC(=O)Nc2cc(C)ccc2OC)c2ccccc21 | / | / | / | 37.0* | /
COc1cccc(COC(=O)C2CCN(C(=O)c3ccccc3C)CC2)c1OC | 3.3 | 2.1 | 0.0 | -5.2 | -18.2
CN(C)CCN(C(=O)c1ccc(C(=O)c2ccccc2)cc1)c1nc2cc3c(cc2s1)OCO3 | -15.0 | -0.8 | 1.0 | 43.0*! | -3.1
CCCN1CCCc2cc(CCNC(=O)COc3ccccc3)ccc21 | / | / | / | 95.3* | /
SMILES | MazF activator | PrPC surface inh | PfHsp40 rescue | PriA SSB inh | PrP UTR inh
Cc1cccc(CC(=O)NCC(O)Cc2ccccc2)c1 (centres undefined) | / | / | / | 21.0* | /
Cc1[nH][nH]c(=O)c1N=Nc1ccccc1Cl | 9.5 | -14.4 | 0.5 | 0.3 | -10.9
COc1ccccc1C(NC(C)=O)c1cc(Cl)c2cccnc2c1O (centres undefined) | 9.8 | 0.2 | -0.9 | -10.6 | /
Cc1ccc(S(=O)(=O)CCC(=O)NCc2ccccc2Cl)cc1 | -14.7 | -2.9 | -0.7 | -14.3 | -13.2
Nc1nonc1-n1nnc(C(=O)N/N=C/c2cccc(F)c2)c1-c1ccccc1 | 2.3 | -1.1 | -1.2 | / | -2.1
O=C(CSc1cccc2cccnc12)NC(c1ccccc1)c1ccccc1 | / | / | / | 16.5 | /
c1ccc(C2=Nc3ccccc3OC2)cc1 | -15.3 | -0.4 | 50.2* | 1.8 | -35.0
Nc1c(C(=O)NCc2ccccc2)nnn1Cc1ccccc1 | -1.2 | 13.8 | 0.3 | 98.2* | -1.0
